HP1b chromo inh – HTS for Inhibitors of HP1-beta Chromodomain Interactions with Methylated Histone Tails. Chromobox protein homolog 1 (Homo sapiens), P83916. AlphaScreen HP1-beta / biotin-H3K9me3 peptide binding. Potency, µM (highest dose often 114 µM), for inactives: at the highest dose activity change, negative = inhibition, most hits filed as inhibitors. 390,000 tested, 0.56% active. AID 540317, 2011; also: nearly all actives have a fitted effect of over 70% in size
Target sequence (P83916 whole entry, looked up): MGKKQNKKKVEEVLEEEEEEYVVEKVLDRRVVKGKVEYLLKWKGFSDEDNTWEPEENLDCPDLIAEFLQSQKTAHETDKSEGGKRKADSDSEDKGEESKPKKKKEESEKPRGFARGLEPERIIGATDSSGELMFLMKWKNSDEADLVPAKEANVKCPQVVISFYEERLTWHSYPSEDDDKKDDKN
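HP1-beta protein (50 nM final) preincubated 30 min at room temperature with biotinylated H3(1-18)K9me3 peptide (50 nM) in PBS pH 7.4, 0.01% Tween-20, then compound added for 30 min. AlphaScreen streptavidin donor/nickel chelate acceptor beads (10 ug/mL final), 30 min dark, luminescence read.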
JMJD2A Tudor – qHTS Assay for Inhibitors of JMJD2A-Tudor Domain | Lysine-specific demethylase 4A (Homo sapiens), O75164 | AlphaScreen JMJD2A-Tudor / H3K4me3 peptide binding | Potency, µM (titrated, usually from 114 µM), for inactives: at the highest dose activity change, negative = inhibition, most hits filed as inhibitors | 390,000 tested, 4.4% active; also: % is scaled to controls: 0 for no effect and ±100 for the full control effect; nearly all actives have a fitted effect of over 50% in size
Sfp inh – qHTS Assay for Inhibitors of Bacillus subtilis Sfp phosphopantetheinyl transferase (PPTase); 310,000 tested, 3.5% active; Potency, µM, for the others: largest response in the series, negative = inhibition, hits mostly inhibitors; AID 1490, 2009; 4'-phosphopantetheinyl transferase ffp (Bacillus subtilis), Q9F4F7; Biochemical Sfp PPTase activity, qHTS;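 also: the enzyme is Sfp with the accession as filed and its product quenches rhodamine fluorescence; 0% = enzyme reaction without inhibitor and -100% = no enzyme wells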
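Reaction rates are the 30-min fluorescence difference (ex 525, em 598 nm) in wells containing 15 nM Sfp, 5 uM rhodamine-CoA and 12.5 uM BHQ-2-YbbR at pH 7.6 with 10 mM MgCl2.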
BAZ2B inh – qHTS Assay for Inhibitors of BAZ2B; Bromodomain adjacent to zinc finger domain protein 2B (Homo sapiens), Q9UIF8; AlphaScreen BAZ2B-H3K14Ac peptide displacement; Potency, µM (series often up to 114 µM), without a hit: at the highest dose activity change, negative = inhibition, actives largely listed as inhibitors; 360,000 tested, 4.4% active; AID 504333, 2011; also: % is scaled to controls: 0 for no effect and ±100 for the full control effect; nearly all actives have a fitted effect of over 60% in size
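Compounds, titrated to a top concentration of 110 uM, were incubated 30 min at room temperature with preformed BAZ2B/acetyl-K14 H3 peptide complex (50 nM each). Proximity signal was measured by AlphaScreen after 20 min with beads.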
12-LOX inh – Primary qHTS assay for inhibitors of human arachidonate 12S-lipoxygenase (ALOX12): Round 2 | Potency, µM (doses to about 108 µM), without a hit: at the top dose activity change, negative = inhibition, usual class: inhibitors | 580,000 tested, 1.1% active | purified 12hLO, xylenol orange hydroperoxide absorbance; also: % is scaled to controls: 0 for no effect and ±100 for the full control effect
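Purified human 12hLO (150 nM final) in 25 mM Hepes, 0.01% Triton X-100, pH 7.0 was preincubated 15 min at room temperature with compound. Then 40 uM arachidonic acid was added, 30 min. Hydroperoxide was read by Fe-XO absorbance ratio 573/405 nm.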
G9a inh – qHTS Assay for Inhibitors of Histone Lysine Methyltransferase G9a; G9a H3K9 monomethylation, AlphaScreen, 2 h; Potency, µM (series often up to 102 µM), for inactives: at the top dose activity, negative = inhibition, usual class: inhibitors; 350,000 tested, 8.8% active; also: % is scaled to controls: 0 for no effect and ±100 for the full control effect; nearly all actives have a fitted effect of over 75% in size
Target sequence (Q96KQ7 913-1193 limits assumed): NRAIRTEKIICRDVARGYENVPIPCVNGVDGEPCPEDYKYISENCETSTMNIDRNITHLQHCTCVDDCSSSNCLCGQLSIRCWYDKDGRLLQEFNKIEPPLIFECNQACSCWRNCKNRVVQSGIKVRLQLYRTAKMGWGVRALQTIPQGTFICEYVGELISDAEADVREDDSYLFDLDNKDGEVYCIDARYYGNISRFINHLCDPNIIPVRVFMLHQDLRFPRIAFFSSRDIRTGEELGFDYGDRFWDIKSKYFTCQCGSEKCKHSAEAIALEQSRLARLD
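G9a (20 nM) preincubated 15 min RT with compounds, then 500 nM biotinylated H3K9 peptide and 20 uM SAM added; 2 h RT reaction. Monomethyl-H3K9 product detected by AlphaScreen with anti-H3K9me1 antibody, streptavidin donor and anti-rabbit IgG acceptor beads.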
* marks the source's active call; other numbers are inactive results; [ ] = another dose, or the depositor's remark. An excerpt weighted towards active compounds, which were near 8.7% of everything screened. Calls follow the shape of the dose curve; as a rule, active = well fitted curve in the direction sought with a large enough effect; inconclusive = small, poorly fitted or top-dose-only effect, or another doubt; inactive = no such curve, though single readings can be large; an effect the other way counts as inactive or inconclusive. Potency is read from the fitted curve at half-maximal effect.

`COc1cccc2cc(C(=O)NCCc3c(C)[nH]c4ccccc34)c(=O)oc12` gave 12-LOX inh -1%.
CCCCc1ccc2[nH]c(C(=O)OCC)cc2c1 was read as 12-LOX inh -17%.
COc1cccc(NC(=O)CSc2ncnc3c2oc2ccccc23)c1 was read as HP1b chromo inh 32%, JMJD2A Tudor -14%, Sfp inh 71µM*, BAZ2B inh 7%, 12-LOX inh 10% and G9a inh 13%.
For O=C(Nc1ccccc1Cc1ccccc1)C1CC(=O)N(c2ccc3c(c2)OCCO3)C1 (stereo unspecified) the results were HP1b chromo inh -16%, JMJD2A Tudor inconclusive, Sfp inh -16%, BAZ2B inh 50µM*, 12-LOX inh inconclusive and G9a inh 3.5µM*.
For Oc1ccccc1C=NN1CCCCCC1 the results were HP1b chromo inh inconclusive, JMJD2A Tudor 45µM* and 12-LOX inh -7%.
Screening COc1ccc(-c2ccc(SCC(=O)NCc3ccco3)nn2)cc1 returned HP1b chromo inh 17%, JMJD2A Tudor 0%, Sfp inh 6%, BAZ2B inh -6%, 12-LOX inh 10% and G9a inh 17%[59 µM].
For CC1CCN(CCCNC(=O)c2ccccc2C(F)(F)F)CC1 the results were 12-LOX inh 0%.
Screening CC1CCCN(c2nc(-c3ccc(Cl)cc3)nc3ccccc23)C1 (stereo unspecified) returned 12-LOX inh 2%.
Screening CCOC(=O)C1=C(C)N(c2ccccc2)C(=O)C1CC(=O)O (stereo unspecified) returned HP1b chromo inh 49%, JMJD2A Tudor 5%, Sfp inh 11%, BAZ2B inh 4%, 12-LOX inh 12%[57.4 µM] and G9a inh 18µM*.
`S=c1[nH]nc(CNc2cccc(Cl)c2)o1` gave HP1b chromo inh 21%, JMJD2A Tudor -26%, Sfp inh 1%, BAZ2B inh -22%, 12-LOX inh 39% and G9a inh 18µM*.
`CCNC(=S)N(CCc1c(C)[nH]c2ccc(C)cc12)Cc1cc(OC)c(OC)c(OC)c1` gave HP1b chromo inh -11%, JMJD2A Tudor inconclusive, Sfp inh 0%, BAZ2B inh inconclusive, 12-LOX inh -19% and G9a inh inconclusive.
`O=C(CSc1ccc(Cl)cc1)c1ccco1` gave HP1b chromo inh inconclusive, JMJD2A Tudor 79µM*, Sfp inh 45µM* and G9a inh inconclusive.
Screening COc1ccc2c(c1)NC(c1cccnc1)=NC(c1ccc(F)cc1)=N2 returned HP1b chromo inh 17%, JMJD2A Tudor -20%, BAZ2B inh -32%, 12-LOX inh -16% and G9a inh -18%[59 µM].
Screening COc1ccccc1Cc1nnc(NC(=O)C2CCN(C(=O)c3ccco3)CC2)s1 returned HP1b chromo inh inconclusive, JMJD2A Tudor -11%, Sfp inh 45µM*, BAZ2B inh -20%, 12-LOX inh inconclusive and G9a inh 10µM*.
Cn1c(=O)c2c(nc(NCCO)n2Cc2ccccc2Br)n(C)c1=O was read as 12-LOX inh 12%.
For O=C1C(=C(c2ccccc2)c2ccccc2)C(Cl)C(Cl)(Cl)c2ccccc21 (stereo unspecified) the results were 12-LOX inh 10µM*.
For CC1(C)Cc2c(c(N3CCOCC3)nc3sc4c(NCc5ccco5)nnnc4c23)CS1 the results were HP1b chromo inh 10%, JMJD2A Tudor -8%, Sfp inh inconclusive, BAZ2B inh -32%, 12-LOX inh 5% and G9a inh 18µM*.
COc1ccc(Sc2nc(-c3ccccn3)ncc2OC)cc1 was read as HP1b chromo inh 28%, JMJD2A Tudor inconclusive, Sfp inh -8%, BAZ2B inh 28µM*, 12-LOX inh -13% and G9a inh 0%.
O=C(NCc1ccco1)NC1CCc2nnc(C3CC3)n2CC1 (stereo unspecified) was read as 12-LOX inh 14%.
Screening [O-]/C(=C(\C(=S)NCc1ccco1)[n+]1ccccc1)c1ccccc1Br returned HP1b chromo inh -1%, JMJD2A Tudor -20%, Sfp inh 13µM*, BAZ2B inh inconclusive, 12-LOX inh inconclusive and G9a inh inconclusive.
For CN(C)c1nc(N)nc(COc2ccc(Cl)c3ccccc23)n1 the results were 12-LOX inh -11%.
COc1ccc(C(C(=O)NC2CCCCC2)N(Cc2ccco2)C(=O)c2ccccn2)c(OC)c1 (stereo unspecified) was read as HP1b chromo inh 21%, JMJD2A Tudor -4%, Sfp inh 12%, BAZ2B inh 2%, 12-LOX inh inconclusive and G9a inh 10µM*.
`Cc1ccc2nc(-c3ccccn3)c(NC3CCCC3)n2c1` gave HP1b chromo inh inconclusive, JMJD2A Tudor 45µM*, Sfp inh 5%, BAZ2B inh -9%, 12-LOX inh 1% and G9a inh -43%.
CCCCCCCCSCCCCC(=O)O was read as 12-LOX inh -59%.
Screening CCN1CCN(CCOc2ccc3c(=O)c(-c4ccc(Cl)cc4)coc3c2)CC1 returned 12-LOX inh 18µM*.
